In PubChem BioAssay (EPA / NIEHS):
Records with an inconclusive call do not appear. Calls of active or inactive are those of the source. Rule for the calls, unless noted: active = hit-call score of the fitted dose curve at least 0.9, where 1 is the maximum; inconclusive = response in the unintended direction; inactive = score below 0.9.

Assays:
[1] = TOX21_p53_BLA_p2_viability: Viability Assessment in the Tox21 HCT-116 p53 Agonism Beta-lactamase Assay, Phase 2 (AID 2283591);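 note: compound exposure lasted 16 h at 37 °C; actives lower the ATP signal meaning cytotoxicity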
Procedure, shortened: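 HCT-116 p53-bla cells (4000/well) rested 5 h at 37C, then received compounds in DMSO (217-fold dilution) for 16 h at 37C, 5% CO2. After the CCF4 read, CellTiter-Glo was added; ATP luminescence was read after 30 min at room temperature.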

[2] = target: Cellular tumor antigen p53 (Homo sapiens) (UniProt P04637); experiment: TOX21_p53_BLA_p2_ratio: Tox21 HCT-116 p53 Agonism Beta-lactamase Assay, Ratio, Phase 2 (AID 2283592)
Sequence of Cellular tumor antigen p53 (Homo sapiens) (P04637 whole entry, looked up): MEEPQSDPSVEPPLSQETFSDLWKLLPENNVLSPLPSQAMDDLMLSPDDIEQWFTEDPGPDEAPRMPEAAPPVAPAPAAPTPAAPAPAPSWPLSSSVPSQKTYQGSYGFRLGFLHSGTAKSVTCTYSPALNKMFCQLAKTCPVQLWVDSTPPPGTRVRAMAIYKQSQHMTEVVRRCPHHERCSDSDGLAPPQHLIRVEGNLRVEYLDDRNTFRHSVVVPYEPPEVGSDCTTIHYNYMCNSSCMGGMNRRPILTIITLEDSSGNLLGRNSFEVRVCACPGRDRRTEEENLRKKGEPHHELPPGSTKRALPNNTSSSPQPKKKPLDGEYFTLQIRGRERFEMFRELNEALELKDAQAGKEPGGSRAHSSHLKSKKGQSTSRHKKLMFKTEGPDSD
Procedure, shortened: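 HCT116 cells carrying a p53-responsive beta-lactamase reporter were plated, incubated 5 h at 37C, then dosed with compounds in DMSO (217-fold dilution) for 16 h. CCF4-AM substrate was added for 2 h at room temperature; the 460/530 nm emission ratio gave gain-of-signal activity relative to DMSO.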

[3] = target: Cellular tumor antigen p53 (Homo sapiens) (UniProt P04637); experiment: TOX21_p53_BLA_p3_ratio: Tox21 HCT-116 p53 Agonism Beta-lactamase Assay, Ratio, Phase 3 (AID 2283596)
Procedure, shortened: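 HCT116 p53-bla cells (4000/well) given compound in DMSO (217-fold dilution) after 5 h, incubated 16 h at 37C. CCF4-AM substrate 2 h at room temperature; 460/530 nm emission ratio, gain fitted against DMSO.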

[4] = TOX21_p53_BLA_p4_viability: Viability Assessment in the Tox21 HCT-116 p53 Agonism Beta-lactamase Assay, Phase 4 (AID 2283597);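 note: hits lower the luminescence signal meaning cytotoxicity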
Procedure, shortened: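 HCT116 p53-bla cells (4000/well) rested 5 h at 37C, then received compounds in DMSO (217-fold dilution) for 16 h at 37C, 5% CO2. CellTiter-Glo was added after the CCF4-AM read, and luminescence was read after 30 min at room temperature.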

[5] = target: Cellular tumor antigen p53 (Homo sapiens) (UniProt P04637); experiment: TOX21_p53_BLA_p5_ratio: Tox21 HCT-116 p53 Agonism Beta-lactamase Assay, Ratio, Phase 5 (AID 2283599)
Procedure, shortened: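 HCT-116 cells carrying a p53-inducible beta-lactamase reporter were seeded at 4000 cells/well and dosed after 5 h with compound in DMSO (217-fold dilution). After 16 h at 37C, CCF4-AM substrate was added for 2 h, and the 460/530 nm emission ratio was scored as gain-of-signal versus DMSO.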

[6] = TOX21_p53_BLA_p5_viability: Viability Assessment in the Tox21 HCT-116 p53 Agonism Beta-lactamase Assay, Phase 5 (AID 2283600)
Procedure, shortened: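 Cells were plated at 4000/well, rested 5 h at 37C, then given compounds in DMSO (217-fold dilution) for 16 h at 37C, 5% CO2. Following the CCF4-AM beta-lactamase read, CellTiter-Glo was added and luminescence was read after 30 min at room temperature.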

[7] = target: Cellular tumor antigen p53 (Homo sapiens) (UniProt P04637); experiment: TOX21_p53_BLA_p4_ratio: Tox21 HCT-116 p53 Agonism Beta-lactamase Assay, Ratio, Phase 4 (AID 2283601)
Procedure, shortened: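 HCT116 cells carrying an inducible beta-lactamase reporter were plated at 4000 cells/well, rested 5 h, then exposed to compounds in DMSO (217-fold dilution) for 16 h at 37C. CCF4-AM substrate was loaded 2 h at room temperature; 460/530 nm emission ratio scored gain-of-signal versus DMSO.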

[8] = tested on: Brachyury (BRA) Protein Expression, Deisenroth Lab, TBXT (gene 6862); experiment: CCTE_Deisenroth_DEVTOX-GLR_legacy_Bra: (Legacy) CCTE's DevTox GLR-Endo Assay Evaluation of Brachyury (BRA) Protein Expression, Deisenroth Lab (AID 2284329; active = hit-call score of the fitted dose curve at least 0.9, where 1 is the maximum; inactive = score below 0.9)
Procedure, shortened: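 RUES2-GLR human pluripotent cells differentiated 48 h with two 24-h-interval chemical exposures (1 nM - 200 uM, 10 points); fixed, nuclear-stained, imaged. Bra+ cell percentage (intensity 5x BMAD above pluripotent control median) fitted relative to 0.2% DMSO.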

[9] = CCTE_Deisenroth_DEVTOX-GLR_legacy_CellCount: (Legacy) Viability Assessment in CCTE's DevTox GLR-Endo Assay, Deisenroth Lab (AID 2284331; active = hit-call score of the fitted dose curve at least 0.9, where 1 is the maximum; inactive = score below 0.9); settings: actives raise or lower the signal
Procedure, shortened: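 Seed RUES2-GLR 24 h; differentiate 48 h, dosing at 0 and 24 h; fix, stain nuclei; image 5 fields/well; count nuclei. Conc. 1 nM - 200 uM, single technical replicate, n=4 experiments; bidirectional fit vs 0.2% DMSO.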

[10] = tested on: SRY-box transcription factor 17 (SOX17) Protein Expression, Deisenroth Lab, SOX17 (gene 64321); experiment: CCTE_Deisenroth_DEVTOX-GLR_legacy_Sox17: (Legacy) CCTE's DevTox GLR-Endo Assay Evaluation of SRY-box transcription factor 17 (SOX17) Protein Expression, Deisenroth Lab (AID 2284341; active = hit-call score of the fitted dose curve at least 0.9, where 1 is the maximum; inactive = score below 0.9); settings: actives raise or lower the signal
Procedure, shortened: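 Using the RUES2-GLR line, compounds are tested as 10-point series during 48-h defined-media differentiation. Sox17 reporter fluorescence per cell determines positivity; endpoint is percentage positive, analysed bidirectionally versus DMSO baseline.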

[11] = tested on: SRY-box transcription factor 2 (SOX2) Protein Expression, Deisenroth Lab, SOX2 (gene 6657); experiment: CCTE_Deisenroth_DEVTOX-GLR_legacy_Sox2: (Legacy) CCTE's DevTox GLR-Endo Assay Evaluation of SRY-box transcription factor 2 (SOX2) Protein Expression, Deisenroth Lab (AID 2284346; active = hit-call score of the fitted dose curve at least 0.9, where 1 is the maximum; inactive = score below 0.9)
Procedure, shortened: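 RUES2-GLR human pluripotent cells seeded 24 h, then differentiated 48 h in defined media with two chemical doses 24 h apart (10-point, 1 nM–200 uM). Fixed, nuclear-stained, imaged; % Sox2+ cells (>5x BMAD over endoderm control median), DMSO-subtracted, fitted upward.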

[12] = tested on: SRY-box transcription factor 2 (SOX2) Protein Expression, Deisenroth Lab, SOX2 (gene 6657); experiment: CCTE_Deisenroth_DEVTOX-GLR_Endo_SOX2: CCTE's DevTox GLR-Endo Assay Evaluation of SRY-box transcription factor 2 (SOX2) Protein Expression, Deisenroth Lab (AID 2284412)
Procedure, shortened: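 RUES2-GLR human pluripotent cells were seeded 24 h, then differentiated 48 h with two chemical exposures 24 h apart. Cells were fixed, nuclei stained and imaged by high-content microscopy. Endpoint is %SOX2+ cells over cell count, minus 0.2% DMSO control; 10-point series 1 nM–200 uM.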

[13] = tested on: SRY-box transcription factor 17 (SOX17) Protein Expression, Deisenroth Lab, SOX17 (gene 64321); experiment: CCTE_Deisenroth_DEVTOX-GLR_Endo_SOX17: CCTE's DevTox GLR-Endo Assay Evaluation of SRY-box transcription factor 17 (SOX17) Protein Expression, Deisenroth Lab (AID 2284413; active = hit-call score of the fitted dose curve at least 0.9, where 1 is the maximum; inactive = score below 0.9)
Procedure, shortened: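 Endpoint: % change in SOX17+ fraction (SOX17+ cells / cell count) vs 0.2% DMSO solvent control. RUES2-GLR reporter cells, 48 h endoderm differentiation, two doses at 24 h intervals, high-content fluorescence imaging, 5 fields/well.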

[14] = tested on: Brachyury (BRA) Protein Expression, TBXT (gene 6862); experiment: CCTE_Deisenroth_DEVTOX-GLR_Endo_BRA: CCTE's DevTox GLR-Endo Assay Evaluation of Brachyury (BRA) Protein Expression, Deisenroth Lab (AID 2284417; active = hit-call score of the fitted dose curve at least 0.9, where 1 is the maximum; inactive = score below 0.9)
Procedure, shortened: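 Percent BRA+ (mesoderm) RUES2-GLR cells after 48 h differentiation with two exposures, 1 nM - 200 uM; 0.2% DMSO control subtracted.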

[15] = CCTE_Deisenroth_DEVTOX-GLR_Endo_CellCount: Viability Assessment in CCTE's DevTox GLR-Endo Assay, Deisenroth Lab (AID 2284420; active = hit-call score of the fitted dose curve at least 0.9, where 1 is the maximum; inactive = score below 0.9)
Procedure, shortened: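 RUES2-GLR human pluripotent cells seeded 24 h, then differentiated 48 h with two chemical exposures at 24 h intervals (10-point, 1 nM - 200 uM). Fixed, nuclear-stained, imaged; nuclei counts give % change in cell count versus 0.2% DMSO.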

[16] = tested on: SRY-box transcription factor 2 (SOX2) Protein Expression, Deisenroth Lab, SOX2 (gene 6657); experiment: CCTE_Deisenroth_DEVTOX-GLR_Pluri_SOX2: CCTE's DevTox GLR-Pluri Assay Evaluation of SRY-box transcription factor 2 (SOX2) Protein Expression, Deisenroth Lab (AID 2284428; active = hit-call score of the fitted dose curve at least 0.9, where 1 is the maximum; inactive = score below 0.9)
Procedure, shortened: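 Human pluripotent RUES2-GLR cells were seeded 24 h, then differentiated 48 h in defined media with two chemical doses at 24-h intervals (10-point, 1 nM–200 uM). Nuclear-stained cells were imaged; SOX2+ cells/cell count gave percent change versus 0.2% DMSO control.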

[17] = tested on: Brachyury (BRA) Protein Expression, Deisenroth Lab, TBXT (gene 6862); experiment: CCTE_Deisenroth_DEVTOX-GLR_Pluri_BRA: CCTE's DevTox GLR-Pluri Assay Evaluation of Brachyury (BRA) Protein Expression, Deisenroth Lab (AID 2284429)
Procedure, shortened: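 Human pluripotent RUES2-GLR cells, seeded 24 h, were differentiated 48 h in defined media with two chemical doses at 24-h intervals (10-point, 1 nM - 200 uM). Readout: percent BRA+ cells by fluorescent reporter imaging, minus 0.2% DMSO control.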

[18] = CCTE_Deisenroth_DEVTOX-GLR_Pluri_CellCount: Viability Assessment in CCTE's DevTox GLR-Pluri Assay Evaluation of Total Cell Counts, Deisenroth Lab (AID 2284430; active = hit-call score of the fitted dose curve at least 0.9, where 1 is the maximum; inactive = score below 0.9)
Procedure, shortened: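 RUES2-GLR human pluripotent cells, seeded 24 h, then differentiated 48 h with two chemical exposures 24 h apart; 10-point series 1 nM - 200 uM. Fixed, nuclear-stained, imaged (5 fields/well); nuclei count as % change vs 0.2% DMSO.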

Measured: AC50

C[C@H]1[C@@H](OC(=O)CCC(=O)O)O[C@@H]2OC3(C)CC[C@H]4[C@H](C)CC[C@@H]1[C@@]24OO3
inactive: [1] | [2] | [3] | [4] | [5] | [6] | [7]

O=C1C(=Cc2cccs2)CCCC1=Cc1cccs1
inactive: [1] | [2] | [3] | [4] | [5] | [7]

CCCCCCCCCCCCCCCC(=O)OC[C@@H](COP(=O)([O-])OCC[N+](C)(C)C)OC(=O)CCCCCCCCCCCCCCC
inactive: [1] | [2] | [3] | [4] | [7]

CNCCc1ccccn1
inactive: [1] | [2] | [3] | [4] | [6] | [7]

CCOC(=O)Cc1cccc(-c2cc(CCCCCCc3ccc(O[C@H]4O[C@H](COC(C)=O)[C@@H](OC(C)=O)[C@H](OC(C)=O)[C@@H]4OC(C)=O)c(-c4cccc(CC(=O)OCC)c4)c3)ccc2O[C@H]2O[C@H](COC(C)=O)[C@@H](OC(C)=O)[C@H](OC(C)=O)[C@@H]2OC(C)=O)c1
inactive: [1] | [2] | [3] | [4] | [7]

CC(C)(C)NCCNC(C)(C)C
inactive: [1] | [2] | [3] | [4] | [6] | [7]

Cc1ccccc1N1CCN(CCc2nnc3n2CCCC3)CC1
inactive: [1] | [2] | [3] | [4] | [6] | [7]

C=CCOc1ccc(CC(=O)O)cc1Cl
inactive: [1] | [2] | [3] | [4] | [6] | [7]

CN1CCN2c3ccccc3Cc3ccccc3C2C1 (centres undefined)
active: [1] 38.9 µM | [2] 44.4 µM | [4] 37.8 µM | [7] 43.6 µM | [8] 52.7 µM | [9] 36.5 µM | [10] 34.3 µM | [11] 50.1 µM | [12] 89.7 µM | [13] 34.1 µM | [14] 71.3 µM | [15] 36.4 µM | [16] 24.3 µM | [17] 100 µM | [18] 0.877 µM
inactive: [3] | [6]

Oc1ccc(C2(c3ccc(O)cc3)CC3CC2C2CCCC32)cc1 (centres undefined)
active: [1] 64.1 µM | [2] 82.8 µM | [4] 55.4 µM | [7] 83.1 µM
inactive: [3]

NCC[C@H](O)C(=O)N[C@@H]1C[C@H](N)[C@@H](O[C@H]2O[C@H](CN)CC[C@H]2N)[C@H](O)[C@H]1O[C@H]1O[C@H](CO)[C@@H](O)[C@H](N)[C@H]1O
inactive: [1] | [2] | [3] | [4] | [7]
